Shown are actives, neighbours in structure and some others; about 2.4% of the full set was active somewhere.
Pol eta inh = blocks human DNA polymerase eta activity | AID 588591 | actives 1.2% (n = 390,000) | recombinant Pol eta, fluorescent DNA replication assay | Potency, µM (highest dose often 114 µM), for the others: at the highest dose activity change, negative = inhibition, usual class: inhibitors; also: % is scaled to controls: 0 for no effect and ±100 for the full control effect
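Pol eta at 10 nM preincubated with compounds 15 min at room temperature; reaction started with fluorescent substrate (50 nM final) and read kinetically at 0 and 10 min.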
POLK inh = inhibitors of human DNA polymerase kappa | Q9UBT6 | purified Pol kappa, fluorescent DNA synthesis assay, 10 min | Potency, µM (doses to about 107 µM), for the others: at the highest dose activity, negative = inhibition, hits mostly inhibitors | actives 0.53% (n = 400,000) | AID 588579; also: % is scaled to controls: 0 for no effect and ±100 for the full control effect
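10 nM Pol kappa was preincubated with compounds for 15 min at room temperature. Reaction started with 50 nM (final) substrate. Fluorescence read kinetically at 0 and 10 min.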
WRN helicase inh = WRN helicase (human) inhibition; Q14191; WRN helicase unwinding, fluorescent forked duplex, kinetic; Potency, µM (titrated, usually from 114 µM), for the others: at the top dose activity change, negative = inhibition, actives largely listed as inhibitors; actives 0.46% (n = 360,000); also: % is scaled to controls: 0 for no effect and ±100 for the full control effect; nearly all actives have a fitted effect of over 55% in size
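Primary qHTS, 1536-well format. 20 nM WRN + compound, 15 min RT; start with 100 nM forked fluorophore/quencher duplex, 2 mM ATP (final); kinetic read ex 525/em 598 nm.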
FEN1 inhibitor = blocks human flap endonuclease 1 | P39748 | Recombinant FEN1 flap cleavage, fluorescence, 15 min | Potency, µM (top dose mostly 114 µM), for the others: top-dose activity change, negative = inhibition, hits mostly inhibitors | actives 0.35% (n = 390,000) | AID 588795; also: % is scaled to controls: 0 for no effect and ±100 for the full control effect; nearly all actives have a fitted effect of over 65% in size
Target sequence (P39748 whole entry, looked up): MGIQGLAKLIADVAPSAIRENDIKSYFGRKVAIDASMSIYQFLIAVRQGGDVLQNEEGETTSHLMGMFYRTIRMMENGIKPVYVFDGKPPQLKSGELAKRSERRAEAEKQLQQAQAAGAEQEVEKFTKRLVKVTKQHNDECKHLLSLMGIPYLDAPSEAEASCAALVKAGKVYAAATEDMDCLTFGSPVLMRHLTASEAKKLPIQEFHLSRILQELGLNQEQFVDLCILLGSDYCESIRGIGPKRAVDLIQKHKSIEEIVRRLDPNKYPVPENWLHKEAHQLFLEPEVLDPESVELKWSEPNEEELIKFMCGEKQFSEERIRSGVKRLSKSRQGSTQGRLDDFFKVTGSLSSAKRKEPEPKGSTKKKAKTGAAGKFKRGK
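Concentration–response screening of FEN1 (10 nM): 15 min compound preincubation at room temperature, reaction started with 50 nM substrate and read at 0 and 15 min. Corrected, normalized data were fitted by a four-parameter Hill equation.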
Pol iota inh = blocks human DNA polymerase iota activity; Q9UNA4; Pol iota fluorescent replication assay, 10 min; Potency, µM (top dose mostly 115 µM), for inactives: at the top dose activity, negative = inhibition, hits mostly inhibitors; actives 1% (n = 390,000); AID 588590
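Pol iota at 10 nM preincubated 15 min with compounds at room temperature; reaction started with fluorescent substrate, 50 nM final. Fluorescence read kinetically at 0 and 10 min; buffer-only wells as negative control.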
Pol beta inh = inhibitors of human DNA polymerase beta. P06746. Pol beta primer extension/strand displacement, fluorescence kinetic. Potency, µM (doses to about 114 µM), inactives show top-dose activity change, negative = inhibition, hits mostly inhibitors. actives 1.3% (n = 340,000); also: % is scaled to controls: 0 for no effect and ±100 for the full control effect
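Preincubation: enzyme (10 nM) with compound, 15 min, RT. Reaction: substrate added to 50 nM final. Reads: 0 and 10 min. Analysis: normalized, Hill fit.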
Starred values were filed as active, the others as inactive; ? = inconclusive; . = not tested or not shown; [ ] = dose if it differs, or a comment. Calls follow the shape of the dose curve; as a rule, active = well fitted curve in the direction sought with a large enough effect; inconclusive = small, poorly fitted or top-dose-only effect, or another doubt; inactive = no such curve, though single readings can be large; an effect the other way counts as inactive or inconclusive. Potency is read from the fitted curve at half-maximal effect.

SMILES	Pol eta inh	POLK inh	WRN helicase inh	FEN1 inhibitor	Pol iota inh	Pol beta inh
COc1ccc(-n2c(O)c(/C=N/NS(=O)(=O)c3cc(C)ccc3C)c3ccccc3c2=O)cc1OC	?	?	79µM*	?	?	?
Cc1ccc2[nH]c(=O)c(CN(CCO)Cc3nnnn3Cc3ccccc3)cc2c1	.	-15%	.	-14%	9%	.
COc1ccc(C2Nc3ccccc3C(=O)N2c2ccc(Cl)cc2)cc1COc1ccc(NC(C)=O)cc1 (configuration not stated)	.	-6%	.	0%	8%	.
Cc1ccc(-n2nc3cc(C)c(NC(=S)NC(=O)/C=C/c4ccco4)cc3n2)cc1	?	-8%	-7%	5%	6%	50µM*
Cc1ccc(NC(=O)Cn2c(-c3ccc4c(c3)OCO4)cn(-c3ccccc3)c2=O)cc1	-5%	-4%	.	-3%	-5%	-2%
NC(=S)n1[nH]c(-c2ccc([N+](=O)[O-])cc2)c(N=Nc2ccc(Cl)cc2)c1=O	?	?	?	?	20µM*	?
COc1ccc(-n2c(=O)c(CCc3ccccc3)nc3cnc(OC)nc32)cc1	.	-4%[60.1 µM]	.	.	.	.
COc1ccc2c(C)c(CCC(=O)NCc3ccc(C)cc3)c(=O)oc2c1	-8%	13%	.	16%	12%	14%
C=Cc1ccc(Cn2c(=O)cc(C)c3c(C)nn(C)c32)cc1	-16%	27%	.	-9%	-1%	4%
O=C(Cn1ncc2c3ccccc3n(Cc3cccc(Cl)c3)c2c1=O)N1CCCCCC1	-20%	-25%	.	8%	?	25µM*
COc1ccc(NC(C)=O)cc1S(=O)(=O)N1CCN(Cc2cccs2)CC1	25µM*	-42%	-12%	-1%	?	.
COc1ccccc1-c1nnc2sc(COc3ccc(Cl)cc3Cl)nn12	-10%	-25%	-10%	-24%	-15%	56µM*
O=C(CSc1nc2sccc2c(=O)[nH]1)N1CCN(c2ccccc2)CC1	50µM*	?	-11%[11.6 µM]	1%	?	25µM*
CCOc1ccccc1C1C2C(=O)N(c3ccccc3)C(=O)C2ON1c1ccccc1 (configuration not stated)	-18%	-7%	-14%[57.1 µM]	2%	56µM*	5%
N#C/C(=C\c1ccc(-c2ccc([N+](=O)[O-])cc2)o1)C(=O)Nc1nc(-c2cccs2)cs1	32µM*	?	-14%[57.1 µM]	-14%	14µM*	?
O=[N+]([O-])c1ccc(O)c(C=Nc2ccc3nc(-c4ccccc4)[nH]c3c2)c1	?	-15%	-32%	-21%	-12%	28µM*
Oc1c(Br)cc(Br)cc1/C=N/n1c(-c2ccccc2)n[nH]c1=S	-12%	-25%	-18%	-16%	-16%	-3%
CS(=O)(=O)c1ccc(/C=C2\C=Cc3ccccc32)cc1	.	-10%	.	-25%	-7%	.
O=c1c(-c2cc(F)cc(F)c2)nc2cnc(N3CCNCC3)nc2n1Cc1cccs1	.	28µM*	.	.	.	.
NC(=O)N(CCC(=O)O)c1ccccc1	?	-4%	-3%	-1%	-11%	20µM*
Cc1ccc(SCc2cc(=O)c3c(=O)n(-c4ccccc4)[nH]c3[nH]2)cc1	-3%	?	?	-9%	22µM*	35µM*
COc1ccccc1-n1c(SCc2cc(=O)oc3cc(O)ccc23)nc2ccccc2c1=O	32µM*	-45%	?	-13%	?	?
S=c1[nH]nc(-c2ccncc2)n1Cc1ccco1	-12%	3%	5%	-16%	-1%	7%
Cc1cc2c(cc1Cl)N(C(=O)Nc1ccc(Oc3cccnc3C)nc1)CC2	.	-8%[60.1 µM]	.	-1%[57.1 µM]	.	.
CCc1ccccc1NC(=O)Cn1c(=O)n(Cc2ccccc2)c(=O)c2c(C)c(C(=O)N(C)C)sc21	-25%	2%[60.1 µM]	.	-1%	15%	-22%
